Test results published in PubChem BioAssay (Tox21).
Records with an inconclusive call do not appear. Calls of active or inactive are those of the source. Unless noted, calls follow the shape of the dose curve; as a rule, active = well fitted curve in the direction sought with a large enough effect in the repeat runs; inconclusive = weak or mixed curves; inactive = no such curve, though single readings can be large; an effect the other way counts as inactive or inconclusive.

Assays:
[1] = qHTS assay for small molecule agonists of the p53 signaling pathway (AID 651631; calls by dose curve; also: nearly all actives have a fitted effect of over 15% in size)
Method in brief: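 Agonist mode screen using a stably integrated beta-lactamase gene under p53 response elements in HCT-116 cells. Compound exposure lasts 16 h at 37 °C; fluorescence intensity is measured following 2 h FRET substrate loading.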

[2] = qHTS assay for small molecules that induce genotoxicity in human embryonic kidney cells expressing luciferase-tagged ATAD5 (AID 651632); also: nearly all actives have a fitted effect of over 15% in size
Method in brief: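 ATAD5-luc HEK293T, 2,000 cells/well; cpd or DMSO pin-transferred; 16 hr, 37C/5% CO2; Amplite 30 min RT; luminescence.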

[3] = qHTS assay for small molecule agonists of the p53 signaling pathway - cell viability (AID 651633; calls by dose curve;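 also: p53RE-bla HCT reporter cells with a stable beta-lactamase p53 reporter; series mostly up to about 83 µM; nearly all actives have a fitted effect of over 30% in size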)
Method in brief: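 Viability counter-read: CellTiter-Glo luminescence (30 min, room temperature) in the same p53RE-bla plates. These plates had been exposed to compounds for 16 h at 37 C.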

[4] = qHTS assay for small molecules that induce genotoxicity in human embryonic kidney cells expressing luciferase-tagged ATAD5 - cell viability (AID 651634; calls by dose curve; also: nearly all actives have a fitted effect of over 25% in size)
Method in brief: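 Fluorescence from CellTiter-Fluor, reporting protease activity within live cells, served as the viability read-out. HEK293T cells carrying luciferase-tagged ATAD5 had been treated with compound for 15.5 hr at 37C.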

[5] = qHTS assay to test for compound auto fluorescence at 590 nm (red) in HepG2 cells (AID 720674)
Method in brief: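 Red autofluorescence (Ex/Em 540/590 nm, Rose Bengal sodium equivalents) was measured in HepG2 cells, 2,000 per well in MEM plus 10% FBS, plated overnight at 37 C. Readings were taken 1 hr after adding 23 nL compound or DMSO, at 37 C and 5% CO2.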

[6] = qHTS assay to test for compound auto fluorescence at 535 nm (green) in HepG2 cells (AID 720675)
[7] = qHTS assay to test for compound auto fluorescence at 460 nm (blue) in HEK293 cells (AID 720678)
Method in brief: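 Intrinsic compound fluorescence is recorded in live HEK293 cultures after overnight incubation at 37C, 5% CO2, using excitation 405 nm and emission 460 nm. Values are referenced to triamterene.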

[8] = qHTS assay to test for compound auto fluorescence at 590 nm (red) in HEK293 cells (AID 720679)
Method in brief: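 Red autofluorescence, HEK293 cells: 2,000 cells/well; attach 4-5 hr 37C; add 23 nL cpd or DMSO; incubate o/n 37C 5% CO2; read Ex540/Em590; Rose Bengal sodium reference.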

[9] = qHTS assay to test for compound auto fluorescence at 535 nm (green) in HEK293 cells (AID 720680)
[10] = qHTS assay to test for compound auto fluorescence at 460 nm (blue) in HEK293 cell free culture (AID 720681)
Method in brief: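 Blue fluorescence (Ex 405/Em 460 nm, triamterene-equivalent) was read immediately after pin transfer of compound or DMSO into medium (DMEM, 10% FBS) without cells.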

[11] = qHTS assay to test for compound auto fluorescence at 535 nm (green) in HEK293 cell free culture (AID 720682)
Method in brief: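 No cells present: wells hold DMEM supplemented with 10% FBS, into which compound or vehicle is pinned. Green emission is then recorded (485 nm excitation, 535 nm emission) and scaled to fluorescein.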

[12] = qHTS assay to test for compound auto fluorescence at 590 nm (red) in HEK293 cell free culture (AID 720683)
Method in brief: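 Red-channel autofluorescence of compounds in culture medium (DMEM, 10% FBS), no cells, measured at 540/590 nm. Rose Bengal sodium is the reference fluorophore for equivalence.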

[13] = qHTS assay to test for compound auto fluorescence at 460 nm (blue) in HepG2 cell free culture (AID 720685)
Method in brief: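 Compound (23 nL) or DMSO pinned into cell-free MEM with 10% FBS; blue fluorescence read at 405/460 nm excitation/emission, expressed as auto-fluorescence equivalency to triamterene.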

[14] = qHTS assay to test for compound auto fluorescence at 535 nm (green) in HepG2 cell free culture (AID 720686)
[15] = qHTS assay to test for compound auto fluorescence at 460 nm (blue) in HepG2 cells (AID 720687)
Method in brief: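 Blue-channel autofluorescence (Ex/Em 405/460 nm, triamterene-equivalent) was measured after 1 hr compound exposure at 37 C, 5% CO2. Cells were HepG2, plated overnight at 37 C in MEM plus 10% FBS.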

[16] = molecular target: Glucocorticoid receptor (Homo sapiens) (UniProt P04150); assay: qHTS assay to identify small molecule antagonists of the glucocorticoid receptor (GR) signaling pathway (AID 720692; active = well fitted inhibition curve with a large enough effect in the signal ratio in the repeat runs, not every such curve was filed as active; the % refers to the signal ratio)
Method in brief: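 HeLa GR-bla cells; cmpd + dex 5 nM final, 18 h 37 C; LiveBLAzer B/G FRET substrate 2 h RT; fluorescence intensity read. Antagonist mode, qHTS.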

[17] = qHTS assay to test for compound auto fluorescence at 590 nm (red) in HepG2 cell free culture (AID 720684)
Method in brief: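 Plate contents were MEM with 10% FBS plus test compound or DMSO, no cells. Fluorescence was recorded with 540 nm excitation and 590 nm emission.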

[18] = qHTS assay for small molecule disruptors of the mitochondrial membrane potential - cell viability (AID 720634; calls by dose curve;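 also: human HepG2 liver cancer cells; series mostly up to about 83 µM; nearly all actives have a fitted effect of over 20% in size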)
Method in brief: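 Cells: HepG2, 2,000/well, attached overnight. Compound 1 hr, 37 C/5% CO2. +m-MPI dye, +CellTiter-Glo 30 min RT. Readout: luminescence (ATP).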

[19] = qHTS assay for small molecule disruptors of the mitochondrial membrane potential (AID 720635)
Method in brief: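 Mitochondrial membrane potential tracked with Mito-MPS dye, red aggregates (ex 540/em 590 nm) against green monomers (ex 490/em 535 nm). Compound treatment 1 hr at 37C, dye 30 min in HepG2.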

[20] = molecular target: Glucocorticoid receptor (Homo sapiens) (UniProt P04150); assay: qHTS assay to identify small molecule agonists of the glucocorticoid receptor (GR) signaling pathway (AID 720691; active = well fitted activation curve with a large enough effect in the signal ratio in the repeat runs, not every such curve was filed as active; the % refers to the signal ratio)
Method in brief: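 Fluorescence intensity from LiveBLAzer B/G FRET substrate (2 h, room temperature) reports beta-lactamase expression driven by the glucocorticoid response element in GR-bla HeLa cells after 18 h compound exposure at 37 C.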

Measured: Potency

Glucocorticoid receptor (Homo sapiens), sequence (P04150 whole entry, looked up): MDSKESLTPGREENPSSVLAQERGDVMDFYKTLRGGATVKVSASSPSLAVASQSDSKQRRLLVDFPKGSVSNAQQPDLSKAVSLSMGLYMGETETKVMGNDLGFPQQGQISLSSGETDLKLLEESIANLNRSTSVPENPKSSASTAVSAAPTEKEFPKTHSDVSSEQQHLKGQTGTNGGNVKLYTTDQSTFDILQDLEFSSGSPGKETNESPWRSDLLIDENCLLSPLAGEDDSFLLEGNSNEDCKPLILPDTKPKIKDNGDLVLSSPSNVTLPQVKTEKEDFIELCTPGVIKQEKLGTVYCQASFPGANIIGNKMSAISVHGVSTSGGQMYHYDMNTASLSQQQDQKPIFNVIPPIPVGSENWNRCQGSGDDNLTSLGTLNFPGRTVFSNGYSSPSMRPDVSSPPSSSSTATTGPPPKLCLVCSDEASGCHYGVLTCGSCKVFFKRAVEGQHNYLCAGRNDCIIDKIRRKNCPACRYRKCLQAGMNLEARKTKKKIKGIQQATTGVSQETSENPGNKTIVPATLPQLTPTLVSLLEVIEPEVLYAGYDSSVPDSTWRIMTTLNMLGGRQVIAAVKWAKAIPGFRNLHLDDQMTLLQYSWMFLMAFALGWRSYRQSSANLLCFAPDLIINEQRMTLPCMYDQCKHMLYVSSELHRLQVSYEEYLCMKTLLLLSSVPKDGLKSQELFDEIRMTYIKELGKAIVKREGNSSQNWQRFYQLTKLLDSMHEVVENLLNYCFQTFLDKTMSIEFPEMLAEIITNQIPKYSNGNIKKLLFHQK

CC(Oc1ccc(Cl)cc1Cl)C(=O)O (configuration not stated)
not listed: [17] | [18] | [19] | [20]
inactive: all other assays above

CC(C#N)CCC#N (configuration not stated)
not listed: [16] | [18] | [19] | [20]
inactive: all other assays above

C#CCN(C)[C@H](C)Cc1ccccc1
not listed: [1] | [17]
inactive: all other assays above

O=c1ccc(=O)[nH][nH]1
not listed: [2] | [16] | [20]
inactive: all other assays above

Clc1cccc(Cl)c1Cl
not listed: [1] | [2] | [17]
inactive: all other assays above

CC(C)C#N
not listed: [1] | [19]
inactive: all other assays above
